# An excerpt weighted towards active compounds, which were near 2.7% of everything screened.
# PAX8 reporter: inhibitors of PAX8-driven TPO luciferase reporter, primary screen, RMG-I cells, single concentration | SteadyGlo, 24 h | inhibition, % at 12.6 µM | hit rate 1.2% among 360,000;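 active means mean replicate inhibition at least 60% with every replicate also reaching 60%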;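 further: luciferase light reporting Pax8 driven TPO promoter activity; plate controls were median of neutral control wells for no effect and mitoxantrone controls for full effect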
# INS-1E GSIS act: GLuc luminescence reporter in INS-1E cells, primary screen for activators of glucose-dependent secretion of insulin; INS-1E GLuc reporter insulin secretion, 2-3 h; activation, % at 16.6 µM; hit rate 0.61% among 370,000;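 active means lowest replicate activation of at least 40%, so every replicate reaches that level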;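 further: 0% = median of neutral control wells and 100% = median of IBMX positive control wells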
# HIV Env fusion: inhibitors of HIV-1 Env-driven cell-cell fusion, primary screen, HeLa-JRFL effector, CEM21 target cells, luciferase; AID 651610, 2012; inhibition, % at 12.3 µM; hit rate 1.1% among 360,000;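 active means mean replicate inhibition score of at least 50 and every replicate individually at or above 50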;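 further: 0% = plate neutral controls and 100% = maraviroc near 300 nM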
# EWS-Fli inh: EWS/Fli-driven NR0B1 reporter inhibitors, primary screen, A673 cells, NR0B1 luciferase, luminescence, MLPCN library; hit rate 0.67% among 350,000; inhibition, % at 12.6 µM; viability-normalised; AID 651661, 2012;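 active means mean inhibition of at least 50% after viability correction, with every replicate also passing that limit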;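 further: firefly luciferase signal divided by Alamar Blue viability fluorescence both relative to DMSO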
# CFTR F508del cor: F508del CFTR correction, initial screen, CFBE line, single point; hit rate 0.36% among 350,000; CFBE cells, YFP halide quenching; stimulated with forskolin plus potentiator P3; % fluorescence drop versus neutral controls; activity (quench increase), % at 7.58 µM;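 active means mean added fluorescence quench of at least 8% versus neutral control, with both replicates also reaching 8%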;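 further: cells transiently co-express mutant CFTR-F508del with the halide-sensitive YFP; corrector assay measuring rescue of mutant channel to the surface after 24 h compound exposure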
# PGC1a acetyl inh: inhibitors of PGC1a acetylation signal, primary screen, cell-based, U2OS, AlphaScreen, inhibitor mode; AlphaScreen anti-acetyl-lysine; with virally co-expressed GCN5 acetyltransferase; inhibition, % at 15.6 µM; hit rate 0.17% among 350,000; AID 651687, 2012;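 active means every replicate shows inhibition of at least 40%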;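 further: 0% = neutral control wells and 100% = positive control wells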
# An asterisk follows results filed as active; / = no result given; [ ] = dose if it differs, or a comment.
SMILES,PAX8 reporter,INS-1E GSIS act,HIV Env fusion,EWS-Fli inh,CFTR F508del cor,PGC1a acetyl inh
Cc1nc(NN)nc(NCc2ccccc2)n1,12,1,-2,16,0,-2
COc1ccc(CCN2CC(=O)NC(=O)C2)cc1OC,-25,54*,-19,-3,-2,/
COc1ccc(CCNC(=O)CN2c3cccc4cccc(c34)S2(=O)=O)cc1OC,4,98*,-6,/,0,/
COc1ccc2c(COC(=O)CNC(=O)C34CC5CC(CC(C5)C3)C4)cc(=O)oc2c1,122*,-18,/,5,1,/
Cc1ccc(-n2ncc3c(N4CCCC4)ncnc32)c(C)c1,-109,/,-38,/,/,11
Cc1ccc(S(=O)(=O)N2CC[C@@H]3[C@@H](CO)Nc4ccc(C#Cc5ccccc5F)cc4[C@@H]32)cc1,-3,7,/,1,4,-5
COc1ccccc1NC(=O)Oc1ccc(C(C)=O)cc1,/,/,59*,/,/,0
O=C1C=CC(=O)N1CCCCCCN1C(=O)C=CC1=O,109*,202*,-15,/,/,/
CC1CCCN(c2ncnc3c2cnn3-c2ccccc2)C1 (stereo unspecified),25,-18,-38,69*,-1,-7
COc1cc(C(=O)NCc2cc(C)nc3ccccc23)cc(OC)c1OC,2,-2,-12,6,-3,-2
C[C@@H]1CCCCO[C@@H](CN(C)C(=O)c2ccccc2)[C@H](C)CN([C@H](C)CO)C(=O)c2cc(NC(=O)Nc3ccc(C(F)(F)F)cc3)ccc2O1,102*,-3,21[16.7 µM],6,5,-8
CCCCOP(=O)(c1ccc(N(C)C)cc1)C(O)c1ccc(OC)cc1 (stereo unspecified),0,-6,-5,4,-1,82*
COC(=O)c1ccc(NCc2c(O)ccc(O)c2Br)cc1Cl,6,-3,-119,72*,-2,/
COc1cc2c(cc1NC(=O)COC(=O)C(CCSC)NC(=O)c1ccccc1Cl)oc1ccccc12 (stereo unspecified),62*,1,/,-67,-2,/
Cc1ccc(CNC(=O)c2ccc(N3CCCC3=O)cc2)cc1,/,12,-77,/,/,2
CC(C)C(=O)Nc1ccc2c(c1)C(=O)N(C)[C@H]1CC[C@@H](CC(=O)NCCCN(C)C)O[C@H]1CO2,-49,2,-34[16.7 µM],-8,-1,8
COc1cccc(-c2ccc([C@H]3[C@@H](C#N)N(C(=O)c4ccccn4)[C@@H]3CO)cc2)c1,-77,2,7[16.7 µM],-52,-3,-7
COc1ccccc1CNC(=O)C[C@H]1C[C@@H]2c3cc(NC(=O)c4cccnc4)ccc3O[C@@H]2[C@@H](CO)O1,-32,17,90*[16.7 µM],-6,2,1
O=C(CN(Cc1ccco1)Cc1ccco1)Nc1cc(S(=O)(=O)N2CCCCC2)ccc1Cl,59,-3,32,23,9.4*,-7
CN(C)CC(=O)Nc1ccc2c(c1)C(=O)N(C)[C@H]1CC[C@H](CC(=O)Nc3ccc(F)cc3)O[C@@H]1CO2,/,-6,/,/,/,/
Cc1ccc(NS(=O)(=O)c2ccc(-c3cnc(C4CC4)o3)cc2)c(C)c1,40,3,-318,52*,3,/
Cc1cc(Cl)n2nc(C)c(-c3ccc(Cl)cc3)c2n1,81*,/,-8,47,-1,5
C[C@H](CO)N1C[C@H](C)[C@H](CN(C)CC2CCCCC2)OCCCC[C@H](C)Oc2ccc(NC(=O)Nc3ccc(C(F)(F)F)cc3)cc2C1=O,68*,5,24[16.7 µM],-12,-1,-5
CC(=O)c1sc(NC(=O)CCS(=O)(=O)c2ccc(C)cc2)nc1C,85*,4,3,5,-1,5
Cc1ccc2[nH]cc(/C=C/c3cc[n+](C)cc3)c2c1,78*,6,41,60*,0,/
C[C@H](CO)N1C[C@H](C)[C@H](CN(C)C(=O)Nc2ccc(C(F)(F)F)cc2)Oc2c(NC(=O)CCCCCC(=O)Nc3ccccc3N)cccc2C1=O,24,-1,/,0,1,2
CN(C)CCCN(C(=O)c1cc2cc([N+](=O)[O-])ccc2s1)c1nc2cc3c(cc2s1)OCCO3,/,-11,87*,52*,0,54*
Cc1ccc(NC(=O)CCC(=O)c2cccs2)nc1,-31,12,/,-29,-1,-2
